In PubChem BioAssay (Tox21):
Results filed as inconclusive are left out. Calls of active or inactive are those of the source. Unless noted, calls follow the shape of the dose curve; as a rule, active = well fitted curve in the direction sought with a large enough effect in the repeat runs; inconclusive = weak or mixed curves; inactive = no such curve, though single readings can be large; an effect the other way counts as inactive or inconclusive.

How the values were obtained:
[1] = molecular target: Retinoic acid receptor RXR-alpha (Homo sapiens) (UniProt P19793); assay: qHTS assay to identify small molecule agonists of the RXR signaling pathway (AID 1159527; calls by dose curve; also: nearly all actives have a fitted effect of over 35% in size)
Method in brief: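 Agonist mode; 9-cis retinoic acid positive control. HEK 293T UAS-bla reporter cells, 2% charcoal-stripped FBS, 16 hr compound exposure at 37 C/5% CO2. LiveBLAzer B/G FRET substrate 2 hr RT; ex 405, em 460/530 nm.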

[2] = qHTS assay to identify small molecule agonists of the RXR signaling pathway - cell viability counter screen (AID 1159529); also: series mostly up to about 77 µM; nearly all actives have a fitted effect of over 50% in size
Method in brief: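 Luminescence from CellTiter-Glo (30 min, RT) measured viability in the same wells as the beta-lactamase reporter readout. Cells: GeneBLAzer RXR-alpha HEK 293T, 2% charcoal-stripped FBS. Compound exposure 16 hr, 37 C.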

[3] = qHTS assay to identify small molecule antagonists of the retinoid acid receptor (RAR) signaling pathway - cell viability counter screen (AID 1159551); also: nearly all actives have a fitted effect of over 35% in size; also: potency is read from the fitted curve at half-maximal effect
Method in brief: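 Cytotoxicity counter screen: ATP content quantified by CellTiter-Glo luminescence in C3RL4 cells treated 6 hr at 37 C with compound and retinol (1 uM final). Cells plated at 1,000/well and cultured overnight before dosing.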

[4] = qHTS assay to identify small molecule antagonists of the retinoic acid receptor (RAR) signaling pathway (AID 1159552; also: nearly all actives have a fitted effect of over 50% in size)
Method in brief: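 Luminescence from a RARE luciferase reporter in C3RL4 cells served as read-out. Cells received compounds together with 1 uM final retinol and incubated 6 hr at 37 C before detection reagent was added for 30 min at room temperature.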

[5] = qHTS assay to identify small molecule antagonists of the estrogen related receptor (ERR) signaling pathway from Tox21 library - cell viability counter screen (AID 1224834); also: nearly all actives have a fitted effect of over 30% in size; also: potency is read from the fitted curve at half-maximal effect
Method in brief: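 CellTiter-Fluor fluorescence, read after 30 min at 37 C, measures viability of ERR cells. Cells plated at 2,000/well and incubated 6 h before pin-tool compound addition, then exposed 17.5 hours at 37 C.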

[6] = molecular target: Luciferin 4-monooxygenase (Photinus pyralis) (UniProt P08659); assay: qHTS assay to identify small molecule inhibitors of firefly luciferase (AID 1224835); also: nearly all actives have a fitted effect of over 25% in size; also: potency is read from the fitted curve at half-maximal effect; as to activity change, negative = inhibition: series mostly up to about 120 µM
Method in brief: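 Biochemical qHTS: compounds run as interplate titrations against purified firefly enzyme, with D-luciferin and ATP each at its KM concentration. Light output recorded by CCD imaging.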

[7] = qHTS assay to identify small molecule agonists of the constitutive androstane receptor (CAR) signaling pathway - cell viability counter screen (AID 1224836); also: nearly all actives have a fitted effect of over 45% in size; also: potency is read from the fitted curve at half-maximal effect; as to viability change, negative = cytotoxic: series mostly up to about 92 µM
Method in brief: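 Viability read-out: CellTiter-Fluor fluorescence after 23 h compound exposure at 37 C/5% CO2 in double-stable HepG2-CYP2B6-hCAR cells, with PK11195 present at 0.75 uM final; compounds tested in 15-point titration.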

[8] = molecular target: Nuclear receptor subfamily 1 group I member 3 (Homo sapiens) (UniProt Q14994); assay: qHTS assay to identify small molecule antagonists of the constitutive androstane receptor (CAR) signaling pathway (AID 1224838);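 also: HepG2 cells stably expressing hCAR with CYP2B6 luciferase reporter stimulated by CITCO; nearly all actives have a fitted effect of over 40% in size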
Method in brief: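 Antagonism measured as luciferase signal (ONE-Glo, 30 min, room temperature) in CAR-stimulated cells: HepG2-CYP2B6-hCAR double-stable line exposed 24 hr at 37 C to compound in a 15-point series plus 50 nM CITCO.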

[9] = molecular target: Nuclear receptor subfamily 1 group I member 3 (Homo sapiens) (UniProt Q14994); assay: qHTS assay to identify small molecule agonists of the constitutive androstane receptor (CAR) signaling pathway (AID 1224839); also: nearly all actives have a fitted effect of over 15% in size; also: potency is read from the fitted curve at half-maximal effect;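 as to activation: HepG2 cells stably carrying human CAR and a CYP2B6 luciferase reporter; series mostly up to about 92 µM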
Method in brief: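 Luminescence read-out (ONE-Glo, 30 min, room temperature) from double-stable HepG2-CYP2B6-hCAR cells exposed 24 h to 15-point compound series in presence of 0.75 uM PK11195 final.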

[10] = qHTS assay to identify small molecule antagonists of the estrogen related receptor signaling pathway with the pleiotropic PPARgamma coactivator (PGC) from Tox21 10K library - cell viability counter screen (AID 1224840; active = well fitted cell-killing curve with a large enough effect in the repeat runs, not every such curve was filed as active; also: nearly all actives have a fitted effect of over 40% in size; also: potency is read from the fitted curve at half-maximal effect)
Method in brief: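 Counter-screen for cytotoxicity: after 17.5 h compound exposure at 37 C, CellTiter-Fluor reagent added to PGC/ERR cells for 30 min and fluorescence read. Cells were seeded at 2,000 per well 6 h before dosing.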

[11] = qHTS assay to identify small molecule agonists of the estrogen related receptor signaling pathway with the pleiotropic PPARgamma coactivator (PGC) from Tox21 10K library (AID 1224842); also: nearly all actives have a fitted effect of over 15% in size
Method in brief: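 PGC/ERR reporter cell line, 2,000 cells per well, incubated 6 h at 37 C before 23 nL compound in DMSO was added. After 18 h at 37 C, One-Glo luminescence read following 30 min at room temperature.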

[12] = qHTS assay to identify small molecule antagonists of the constitutive androstane receptor (CAR) signaling pathway - cell viability counter screen (AID 1224837); also: series mostly up to about 92 µM; nearly all actives have a fitted effect of over 45% in size
Method in brief: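 Cytotoxicity counter-screen: CellTiter-Fluor fluorescence after 23 h compound exposure (15-point qHTS) in double-stable HepG2-CYP2B6-hCAR cells, with 50 nM CITCO added.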

[13] = qHTS assay to identify small molecule antagonists of the estrogen related receptor signaling pathway with the pleiotropic PPARgamma coactivator (PGC) from Tox21 10K library (AID 1224841; call rule not given here; also: actives are mostly falling curves and most rising ones were filed inactive; nearly all actives have a fitted effect of over 50% in size; also: potency is read from the fitted curve at half-maximal effect; as to activity, negative = inhibition: series mostly up to about 92 µM)
Method in brief: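 Luminescence (One-Glo, 30 min at room temperature) after 18 h compound treatment at 37 C of PGC/ERR reporter cells plated at 2,000 cells/well and settled 6 h beforehand.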

[14] = qHTS assay to identify small molecule agonists of the retinoic acid receptor (RAR) signaling pathway (AID 1159553)
Method in brief: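 Luminescence was measured 30 min after luciferase reagent addition at room temperature. Before that, C3RL4 reporter cells (1,000 per well, plated overnight) were treated with compound for 6 hr at 37 C and 5% CO2.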
% is scaled to controls: 0 for no effect and ±100 for the full control effect.

Retinoic acid receptor RXR-alpha (Homo sapiens), sequence (P19793 whole entry, looked up): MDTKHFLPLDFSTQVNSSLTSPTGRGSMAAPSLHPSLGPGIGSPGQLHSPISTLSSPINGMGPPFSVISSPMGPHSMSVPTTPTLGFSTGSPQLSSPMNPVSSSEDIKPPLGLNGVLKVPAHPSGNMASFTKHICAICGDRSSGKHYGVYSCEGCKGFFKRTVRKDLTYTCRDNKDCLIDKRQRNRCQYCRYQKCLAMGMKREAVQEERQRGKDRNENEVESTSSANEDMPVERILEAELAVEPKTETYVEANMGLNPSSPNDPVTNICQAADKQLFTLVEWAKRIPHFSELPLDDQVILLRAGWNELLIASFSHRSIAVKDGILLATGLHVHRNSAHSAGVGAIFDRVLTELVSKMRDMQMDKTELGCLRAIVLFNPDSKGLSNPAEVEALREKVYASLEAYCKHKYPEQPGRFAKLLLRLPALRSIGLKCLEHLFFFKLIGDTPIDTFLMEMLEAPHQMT
Luciferin 4-monooxygenase (Photinus pyralis), sequence (P08659 whole entry, looked up): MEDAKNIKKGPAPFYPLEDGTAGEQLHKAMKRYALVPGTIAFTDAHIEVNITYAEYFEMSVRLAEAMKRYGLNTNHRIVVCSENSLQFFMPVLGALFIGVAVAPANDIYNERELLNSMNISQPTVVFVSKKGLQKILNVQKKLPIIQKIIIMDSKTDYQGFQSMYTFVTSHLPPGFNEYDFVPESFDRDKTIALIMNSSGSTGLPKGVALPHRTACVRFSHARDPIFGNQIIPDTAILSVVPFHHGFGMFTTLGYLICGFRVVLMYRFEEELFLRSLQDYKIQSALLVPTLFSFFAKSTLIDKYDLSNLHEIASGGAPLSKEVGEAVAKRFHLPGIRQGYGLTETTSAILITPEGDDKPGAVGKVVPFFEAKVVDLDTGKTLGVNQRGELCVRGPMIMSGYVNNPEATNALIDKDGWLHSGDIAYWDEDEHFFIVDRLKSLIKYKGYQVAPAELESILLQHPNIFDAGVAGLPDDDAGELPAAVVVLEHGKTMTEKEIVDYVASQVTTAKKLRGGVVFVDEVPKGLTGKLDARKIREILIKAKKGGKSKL
Nuclear receptor subfamily 1 group I member 3 (Homo sapiens), sequence (Q14994 whole entry, looked up): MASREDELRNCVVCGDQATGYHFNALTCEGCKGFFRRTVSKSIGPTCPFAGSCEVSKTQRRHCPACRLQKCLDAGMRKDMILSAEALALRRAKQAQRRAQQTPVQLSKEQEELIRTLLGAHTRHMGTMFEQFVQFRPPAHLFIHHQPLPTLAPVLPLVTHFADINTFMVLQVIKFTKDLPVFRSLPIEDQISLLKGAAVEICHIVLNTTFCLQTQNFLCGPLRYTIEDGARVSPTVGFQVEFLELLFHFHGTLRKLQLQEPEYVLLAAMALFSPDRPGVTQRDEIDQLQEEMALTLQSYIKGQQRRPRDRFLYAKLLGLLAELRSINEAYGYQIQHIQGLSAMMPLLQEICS

CC(C)(C)C(=O)C(Oc1ccc(Cl)cc1)n1ccnc1 (configuration not stated)
inactive: Potency [1] | Potency [2] | Potency [3] | Potency [4] | Potency [5] | Potency [6] | Potency [7] | Potency [8] | Potency [9] | Potency [10] | Potency [11]

CCCCCCCCSCCO
active: Potency [6] 71 µM
inactive: Potency [1] | Potency [2] | Potency [3] | Potency [4] | Potency [5] | Potency [7] | Potency [12] | Potency [8] | Potency [9] | Potency [10] | Potency [13]

OC/C(Br)=C(\Br)CO
inactive: Potency [1] | Potency [2] | Potency [3] | Potency [4] | Potency [14] | Potency [5] | Potency [7] | Potency [8] | Potency [10] | Potency [13]

CCCC1C(CC)=CC(CC)=CN1c1ccccc1 (configuration not stated)
inactive: Potency [1] | Potency [2] | Potency [3] | Potency [4] | Potency [5] | Potency [6] | Potency [7] | Potency [12] | Potency [8] | Potency [10] | Potency [11]
active: Potency [9] 19.3 µM | Potency [13] 34.4 µM

CCCCCCCCCCCCCCCCBr
inactive: activation [1] 0.932% [at 15.8 µM] | activity change, negative = cytotoxicity [2] 2.29% [at 15.8 µM] | activity change, negative = cytotoxicity [3] 5.27% [at 19 µM] | activity, negative = inhibition [4] -1.48% [at 19 µM] | viability change, negative = cytotoxic [5] 0.749% [at 19 µM] | activity change, negative = inhibition [6] 1.26% [at 23.6 µM] | activity change, negative = cytotoxicity [12] -0.0926% [at 19 µM] | activity, negative = inhibition [8] -0.414% [at 19 µM] | viability change, negative = cytotoxic [10] 7.8% [at 19 µM] | activity, negative = inhibition [13] 36.1% [at 19 µM] | activation [11] 1.63% [at 19 µM]

CCCCCCCCCCCCCCC[C@H](O)[C@@H](N)CO
inactive: Potency [1] | Potency [2] | Potency [3] | Potency [4] | Potency [14] | Potency [5] | Potency [6] | Potency [7] | Potency [8] | Potency [9] | Potency [10]

O=C(/C=C/c1ccccc1)OCCCc1ccccc1
inactive: Potency [1] | Potency [2] | Potency [3] | Potency [4] | Potency [5] | Potency [12] | Potency [8] | Potency [10] | Potency [13] | Potency [11]

COC(OC)(C(=O)c1ccccc1)c1ccccc1
inactive: Potency [1] | Potency [2] | Potency [3] | Potency [4] | Potency [5] | Potency [7] | Potency [12] | Potency [8] | Potency [10] | Potency [13]
active: Potency [9] 15.3 µM

COc1ccccc1N=Nc1c(S(=O)(=O)O)cc2cc(S(=O)(=O)O)cc(NC(C)=O)c2c1O
inactive: Potency [1] | Potency [2] | Potency [4] | Potency [14] | Potency [9] | Potency [11]
active: Potency [3] 22.9 µM | Potency [5] 25.7 µM | Potency [6] 29.8 µM | Potency [7] 25.7 µM | Potency [10] 25.7 µM

O=Cc1c(Cl)cccc1Cl
inactive: Potency [1] | Potency [2] | Potency [3] | Potency [4] | Potency [14] | Potency [5] | Potency [7] | Potency [8] | Potency [9] | Potency [10] | Potency [13] | Potency [11]
